Compounds with a hit are over-represented: about 4.3% of the library has one in this group of screens.
Giardia kill: kills Giardia lamblia; Giardia lamblia trophozoite viability; activity change, % at 7.66 µM, hits read low; hit rate 0.15% among 340,000; in the data active = activity change below about -80%; inconclusive = between about -30% and that limit;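 note: parasites exposed to compound for two days anaerobically before the ATP read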
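Luminescent ATP signal served as the viability read-out, measured 15-30 min after adding ATP detection reagent to trophozoites that had been incubated with compounds for 48 hrs at 37 deg C anaerobically at 100 cells/well.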
SW480 rereplic: DNA re-replication induction in SW480 cells; SW480 DNA re-replication, Hoechst DNA content imaging, 48 h; Potency, µM (titrated, usually from 46.1 µM), hits mostly activators; hit rate 1.8% among 340,000; AID 624297; note: nearly all actives have a fitted effect of over 55% in size
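Per well, 250 cells were exposed to pinned compound for 48 hr. Nuclear DNA was visualised with Hoechst (40 min, 37 C) and total object intensity recorded by fluorescence scanning.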
uPA generation: blocks generation of uPA at the cell surface | hit rate 0.31% among 330,000 | AID 540303 | cell surface uPA generation assay, qHTS | Potency, µM (titrated, usually from 38.3 µM), actives largely listed as inhibitors; active = well fitted inhibition curve with a large enough effect; inconclusive = small, poorly fitted or top-dose-only effect; inactive = no such curve, though single readings can be large or run the other way; tested in mouse RAW 264.7 cells; note: nearly all actives have a fitted effect of over 55% in size
MCF10A rerep: induces DNA re-replication in MCF 10a normal breast cells; MCF 10A DNA re-replication, Hoechst nuclear intensity, 48 h; Potency, µM (doses to about 46.1 µM), most hits filed as activators; hit rate 2.9% among 350,000; note: nearly all actives have a fitted effect of over 50% in size
Hits are given with their value; n = inactive; u = inconclusive; x = not tested or not shown; [ ] = dose if it differs, or a comment. Unless noted, calls come from the whole dose curve; as a rule, active = well fitted activation curve with a large enough effect; inconclusive = small, poorly fitted or top-dose-only effect; inactive = no such curve, though single readings can be large or run the other way.

SMILES	Giardia kill	SW480 rereplic	uPA generation	MCF10A rerep
COc1ccc(NC(=O)c2cccnc2)c([N+](=O)[O-])c1	n	16µM	n	u
COc1ccc2[nH]c(CN3CCN(CC=C(C)C)C(CCO)C3)c(C)c2c1 (centres undefined)	n	n	n	16µM
CC(=O)N1CCN(C(=O)COC(=O)/C=C/c2ccccc2[N+](=O)[O-])CC1	n	n	u	n
CCN(c1ccccc1)S(=O)(=O)c1ccc(OC)c(NC(=O)C2=NN(c3ccccc3)C(=O)CC2)c1	n	n	n	n
COc1ccc(C(=O)c2cc([N+](=O)[O-])ccc2N2CCN(C)CC2)cc1	n	u	n	8.2µM
CC(C)c1ccc(/C=C(\c2nc3ccccc3[nH]2)S(=O)(=O)c2ccccc2)cc1	n	12µM	n	2.6µM
O=C(O)c1ccc(C(=O)Nc2cccc3cccnc23)cc1	n	x	x	x
CCOC(=O)c1c(C)[nH]c(C(=O)OCC(O)=C(C#N)c2nc3ccccc3[nH]2)c1C	n	u	n	13µM
CCc1c(C)nc2ncnn2c1Nc1ccc(C)cc1	n	n	n	n
CCN1CCN(Cc2ccc(NC(=O)c3ccc(C)c(NC(=O)c4nccn4C)c3)cc2C(F)(F)F)CC1	n	n[9.22 µM]	n	n
CSc1nc(Sc2ccccc2Cl)c2ccccc2n1	n	u	n	23.1µM
CSc1nsc(/C=C/Nc2ccc(O)cc2C)c1C#N	n	23.1µM	n	u
Oc1cccnc1Sc1cccc(C(F)(F)F)c1	n	n	n	n
CCOC(=O)C1=C(c2ccccc2)NC(N)=NC1c1ccc(OCc2ccc(Cl)cc2)c(OC)c1 (centres undefined)	n	u	n	18.4µM
Cc1cc(OCC(=O)NCC(c2ccc(F)cc2)N2CCOCC2)ccc1Cl (centres undefined)	n	n	n	n
Cn1c(SCC(=O)Nc2ccccc2)nc2c([nH]c3ccccc32)c1=O	n	n	n	18µM
COc1ccc(-c2ccc(CCC(=O)O)n2CC(C)C)cc1	n	9.2µM	x	u
CCN(CC(=O)Nc1ccccc1-c1ccccc1)Cc1nc2ccccc2c(=O)[nH]1	n	u	n	6.5µM
C[C@H](CO)N1C[C@H](C)[C@@H](CN(C)S(=O)(=O)c2ccc(F)cc2)Oc2ccc(NS(=O)(=O)c3ccccc3)cc2C1=O	n	n	n	n
COc1ccc(C(=O)/C=C/c2ccc(O)cc2)c(O)c1C/C=C(\C)CCC=C(C)C	n	n	u	n
COc1ccc(C(=O)c2ccc(OC)cc2OC)cc1	n	u	n	16µM
CC(C)NC(=O)c1c(O)c2cccc3c2n(c1=O)CCC3	n	n	u	n
S=C(NCCCc1cnc[nH]1)NCCCN(Cc1ccc(Cl)cc1)c1cc(-c2ccccc2)ccn1	n	x	x	x
CC(C)OCCCNC(=O)CCCC(=O)Nc1ccc(OCCc2ccccc2)cc1	n	n	n	n
Cc1cc(-c2nc3cc(F)ccc3s2)ccc1N	u	18µM	n	10µM
SMILES	Giardia kill	SW480 rereplic	uPA generation	MCF10A rerep
C#C[C@]1(O)CC[C@H]2[C@@H]3CCc4cc(OC)ccc4[C@H]3CC[C@@]21C	n	n	n	u
N#CC1=C(N)Oc2cc(N)ccc2C1C1CCCCC1 (centres undefined)	n	18.4µM	n	8.2µM
CCCn1c(SCC#N)nc2c(c1=O)C1(CCCC1)Cc1ccccc1-2	n	n	n	u
O=C(CNC(=O)c1ccc(Cl)cc1)OC1CCOC1=O (centres undefined)	n	n	n	n
COc1cc(CNC2CCCC2)cc(Cl)c1OCc1ccccc1Cl	n	u	x	16µM
Cc1ccc(OCCCCN(C)Cc2ccccc2)c(Br)c1	n	u	n	u
S=C(NCc1cccs1)Nc1cc(Cl)cc(Cl)c1	n	u	n	23.1µM
O=C(CC1SC(=Nc2ccccc2)N(Cc2ccccn2)C1=O)Nc1ccc(Br)cc1 (centres undefined)	n	16µM	n	23µM
Cc1cc(-c2nc(C)c(C(=O)NN)s2)no1	n	u	n	18.4µM
Cc1cccc(NC(=O)N2CCC(C(=O)c3ccc(F)cc3)CC2)c1	n	2.3µM	n	n
COc1ccccc1N1CCN(C(=O)c2ccc(-c3ccc(Cl)cc3)o2)CC1	n	u	u	u
O=c1ccc2cc(S(=O)(=O)Nc3ccc(Br)cc3)ccc2o1	n	n	n	n
COc1ccc(SCCN2CC[C@@H](C(C)(C)C)CCC2=O)cc1	n	n	n	9.2µM
CCC(Oc1ccccc1)C(=O)Nc1nnc(S(=O)(=O)N2CCCC2)s1 (centres undefined)	n	n	n	n
